# HSF1 activator: increases HSF-1 driven luciferase reporter signal. NIH3T3-HGL HSF-1 luciferase reporter, MG132, 8 h; 100% = twice DMSO control signal. activation, % at 9 µM. 300,000 tested, 1.7% active. AID 504408;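 active = mean replicate activation of at least 50% with a set share of replicates each reaching 50%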;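 note: 0% = median of the neutral control wells and 100% = twice that signal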
# Hsp70 act: switches on Hsp70 transcription. HeLa Hsp70 promoter luciferase reporter, luminescence; scaled: vehicle 0, proteasome-inhibitor control 100%. 200,000 tested, 0.04% active. activation, % at 10 µM. AID 1203;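 active = activation above the mean across all tested compounds plus 3 SD, cutoff set per campaign, cut at about 5.5% in these data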;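 note: 100% = MG132 at 30 µM as the positive control and 0% = DMSO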
# zVAD death inh: blocks zVAD induced death of L929 cells. L929 zVAD necroptosis rescue, ATP luminescence, 24 h; with zVAD 60 µM. viability rescue, % at 10 µM. 220,000 tested, 0.38% active. AID 1377;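 active = activation, scaled between plate controls, above about 75%, limit read from the data; inactive = activation under that limit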;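 note: 0% = zVAD with DMSO and 100% = DMSO alone without zVAD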
# TNF death inh: blocks TNF-alpha induced death of Jurkat FADD-/- cells; 220,000 tested, 0.068% active; activation (protection from cell death), % at 10 µM; Jurkat FADD-/- TNF necroptosis rescue, ATP luminescence, 24 h; 0 = TNF only, 100 = no-TNF cells; AID 463075;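 active = activation, meaning protection from cell death, of at least 50% relative to plate controls; inactive = activation below 50%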;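 note: necroptosis triggered by 40 ng/mL TNF-alpha added together with compound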
# Active calls of the source: *; · = no result shown. Compounds with a hit are over-represented: about 1.9% of the library has one in this group of screens.
SMILES,HSF1 activator,Hsp70 act,zVAD death inh,TNF death inh
COc1ccc(CNC(NC(=O)c2ccccc2)(C(F)(F)F)C(F)(F)F)cc1,2.9,-0.1,0.0,0.1
Cc1noc(C)c1CSc1nc2ccccc2[nH]1,0.0,-0.3,0.2,-1.3
O=C(/C=C/NNC(=O)c1ccc(Cl)cc1)c1ccccc1,37.0,0.0,5.5,5.0
O=S(=O)(Nc1cccnc1Cl)c1ccc(-c2ccccc2)cc1,9.1,·,·,·
Cc1ccc(SC(CC(=O)c2ccc(F)cc2)C(=O)O)cc1 (centres undefined),1.6,·,·,·
CCc1ccc(-c2cn3c(n2)SCC3)cc1,51.1*,0.3,2.6,1.8
O=C(CSCc1cc(=O)n2ccsc2n1)Nc1ccccc1,-2.9,·,·,·
COc1ccccc1CNS(=O)(=O)c1c(C)[nH]c(C)c1C(=O)N1CCCC1,15.9,·,·,·
CCN(CCCNC(=O)CCCN1C(=O)COc2ccc(C)cc21)c1cccc(C)c1,100.8*,-0.3,-0.2,-1.2
O=C1c2ccccc2C(=O)N1CCc1csc(-c2cccc(F)c2)n1,82.7*,-0.1,-0.1,-1.9
C=CCNC(=O)CSc1nnc(C(CC)N(C)C)n1C1CCCCC1 (centres undefined),67.3*,·,0.0,3.3
Cc1cnc(NC(=O)COc2ccccc2)s1,61.4*,-0.1,0.6,17.2
O=C(NC(=S)Nc1ccccc1O)c1ccc(Cl)cc1Cl,75.9*,-0.4,-0.9,0.4
CCn1c(SCC(=O)Nc2ccc(N(C)C)cc2)nnc1-c1ccco1,31.6,·,·,·
Nc1cnn(Cc2ccc(F)cc2)c1,56.3*,-0.2,3.0,0.3
CCCC(=O)OCC(=O)Nc1ccc2[nH]c(=O)[nH]c2c1,-13.2,0.1,0.7,-1.0
Cc1nn(Cc2ccccc2Cl)c(C)c1NC(=O)CCCn1nc([N+](=O)[O-])c(Cl)c1C,60.9*,-0.2,1.8,0.7
O=C(O)c1cc(/C=C/C(=O)c2cc(F)ccc2O)c2c(c1)COCO2,·,·,0.3,-3.1
O=C1C(Nc2ccccc2)=C(NS(=O)(=O)c2ccccc2)C(=O)c2ccccc21,60.4*,-0.4,0.9,0.4
Cc1cc(C)c2cc(C(=O)N3CCc4ccccc4C3)[nH]c2c1,13.8,·,1.2,-1.3
COc1cccc(CN(C)CC(=O)Nc2cccc3ccccc23)c1,11.0,-0.1,1.4,1.2
CNC(=S)N(CCCN(C)C)Cc1cc2cc3c(cc2[nH]c1=O)OCCO3,-2.4,·,·,·
COc1c(Cl)cc(Cl)cc1/C=C/C(=O)c1ccc(NC(=O)c2cccs2)cc1,115.5*,-0.3,1.8,-4.9
CCCCCn1cnc2sc(-c3ccccc3)cc2c1=O,56.9*,0.4,2.5,8.6
CCOC(=O)c1ccc(NC(=O)C2CC3CCC2C3)cc1 (centres undefined),63.9*,·,·,·
SMILES,HSF1 activator,Hsp70 act,zVAD death inh,TNF death inh
Cc1nc(C)n(CC(C)C(=O)N2CCN(S(=O)(=O)c3ccc(Cl)cc3)CC2)n1 (centres undefined),4.1,·,·,·
O=c1[nH]c(Cc2ccccc2Cl)nc2ccccc12,0.2,0.0,1.1,5.4
Cc1oncc1C(=O)Nc1ccc2ccccc2c1,66.4*,·,·,·
CC(C)CCNC(=O)c1ccc2c(SCC(=O)O)c3c(nc2c1)CCCC3,61.9*,0.8,·,0.8
COc1ccccc1NC(=O)CSc1nnc(COc2ccc(Cl)cc2)n1Cc1ccco1,93.6*,-0.2,0.5,2.0
CC(=O)NCCCc1nc2ccccc2n1Cc1c(F)cccc1Cl,-9.9,·,-0.2,2.0
Cc1ccn2c(C(=O)N/N=C\c3ccccc3[N+](=O)[O-])c(C)nc2c1,78.4*,-0.2,-0.1,-1.8
O=C(OCN1C(=O)c2ccccc2C1=O)c1ccccc1,75.4*,-0.4,0.1,-1.6
O=C(Cc1cnc2ncnn2c1)N1CCc2c([nH]c3ccccc23)C1c1ccccn1 (centres undefined),-7.7,-0.4,-1.3,-0.2
CCCCN1Cc2cc(C(=O)c3cc(OC)ccc3O)cnc2NC1=O,26.0,-0.2,0.0,1.2
O=C(COc1ccccc1Br)Nc1ccc2c(c1)OCCCO2,57.2*,·,·,·
Cc1cc(NCc2ccccc2)n2ncc(-c3ccccc3)c2n1,79.5*,·,·,·
O=C(c1ccc([N+](=O)[O-])cc1)n1nc(-c2ccccc2)nc1NCc1ccccc1,22.8,-0.2,47.6,-1.2
Cc1ccc2c(CN(C)Cc3ccccc3)cc(=O)oc2c1C,73.6*,·,·,·
CCOC(=O)c1cccc(NC(=O)CSc2nnnn2CC)c1,-11.2,-0.3,1.2,0.5
Cc1nnc(NC(=O)C2(c3ccccc3)CCOCC2)s1,-5.9,0.1,-0.2,-0.5
Cc1ccc(C(=O)/C=C/NNC(=O)c2ccccc2O)cc1,52.9*,·,·,·
CC(=O)Nc1ccc(S(=O)(=O)Nc2nc3ccccc3nc2Nc2ccc3ccccc3c2)cc1,105.7*,-0.2,2.0,1.4
COc1ccccc1/C=N\NC(=O)c1ccc(COc2ccc(C)c(C)c2)o1,33.1,·,·,·
CCCCc1nnc(NC(=O)C(C)Sc2nc(C)cc(=O)[nH]2)s1 (centres undefined),64.4*,-0.3,0.4,-0.5
Cc1cccc(C(C)C)c1NC(=O)COC(=O)c1cccc(S(=O)(=O)N2CCc3ccccc3C2)c1,55.9*,-0.1,0.6,1.0
COc1ccc(C(=O)Nc2ccc3ccccc3c2)c(OC)c1,36.8,·,·,·
CC(C)OC(=O)Cc1nc2sc(-c3ccccc3)cc2c(=O)[nH]1,51.7*,·,·,·
O=C(NC1CCCCC1)c1ccc(-c2cccc([N+](=O)[O-])c2)o1,39.3,·,·,·
Cn1c(=O)[nH]c(=O)c2c1nc([N+](=O)[O-])n2Cc1ccccc1,155.4*,·,17.7,-31.7
SMILES,HSF1 activator,Hsp70 act,zVAD death inh,TNF death inh
CCOC(=O)C(Nc1ccc2ccccc2c1)C(=O)OCC,59.3*,0.2,0.1,0.7
Clc1ccc(CCNc2nc3ccccc3n3nnnc23)cc1,51.3*,-0.2,0.3,0.3
N#C/C(=C(/O)COC(=O)c1ccc(Cl)c(S(=O)(=O)N2CCOCC2)c1)c1nc2ccccc2[nH]1,-4.2,-0.2,15.7,4.3
CCOC(=O)C1C(=O)OC(C)(C)C1C(C)C(=O)c1ccc(C)cc1C (centres undefined),56.1*,-0.3,0.5,0.1
Clc1ccc(COn2c(-c3ccc(Cl)cc3)nc3ccccc32)cc1,60.5*,-0.3,0.3,-6.6
O=C(COc1cccc(NC(=O)c2cccs2)c1)c1ccc(F)cc1,28.5,-0.4,3.6,5.9
Cc1ccc(NC2CC(=O)N(Cc3ccccc3)C2=O)cc1 (centres undefined),55.8*,-0.4,-1.3,24.0
CC(Oc1ccc(C#N)cc1)C(=O)c1ccc(F)c(F)c1 (centres undefined),3.2,-0.2,1.6,17.8
O=C(CCC(=O)c1ccc(F)cc1)Nc1cc(Cl)cc(Cl)c1,57.8*,-0.4,0.4,0.9
CCC(=O)Nc1nc2ccc(S(C)(=O)=O)cc2s1,17.5,-0.2,63.2,-6.0
O=C(Nc1ccccc1Cl)c1ccc(-c2ccccn2)s1,67.7*,·,1.0,4.4
CCN(CC)S(=O)(=O)c1cccc2cccnc12,13.3,-0.1,1.6,0.3

# Assay outcomes (PubChem)
